# Assays:
# Assay in all cases: yeast three-hybrid, YBZ-1, SC-Leu-His + 0.5 mM 3-AT, 4 days
# Details in all cases: tags: N-Gal4 AD-HA kept; label: inside an RPR1-promoter hybrid RNA with tandem MS2 sites; ssRNA
# [1] = biological target: PUM1 PUF domain R1-GYR (Homo sapiens, UniProt Q14671 828-1176, S863G;R864Y;Q867R)
# Procedure, shortened: (§1)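 The interaction score is the logarithmic change in variant frequency from input to selection. It uses log2, with a pseudocount of 1 for absent variants, and frequencies came from PCR-amplified, Illumina-sequenced repeat regions. The libraries were Pumilio-1 PUF domains randomized at the three base-contacting residues per repeat, co-expressed with matching RNA elements in strain YBZ-1 (LexA–MS2 coat fusion, HIS3 reporter). Plating lasted four days on SC-Leu (input) or SC-Leu-His + 0.5 mM 3-AT (selection).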
# [2] = biological target: PUM1 PUF domain R4-APC (Homo sapiens, UniProt Q14671 828-1176, N971A;H972P;Q975C)
# PUM1 PUF domain R4-APC, sequence (Q14671 828-1176 N971A/H972P/Q975C): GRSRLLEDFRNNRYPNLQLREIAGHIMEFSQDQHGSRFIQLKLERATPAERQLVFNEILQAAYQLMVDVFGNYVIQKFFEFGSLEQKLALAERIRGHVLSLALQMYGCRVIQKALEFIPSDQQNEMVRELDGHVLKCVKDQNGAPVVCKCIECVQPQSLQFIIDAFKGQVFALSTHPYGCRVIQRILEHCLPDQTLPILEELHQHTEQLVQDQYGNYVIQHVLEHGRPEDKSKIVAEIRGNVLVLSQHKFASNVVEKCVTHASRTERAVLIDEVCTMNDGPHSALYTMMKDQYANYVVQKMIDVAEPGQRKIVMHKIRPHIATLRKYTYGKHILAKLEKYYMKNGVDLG
# Procedure, shortened: as §1
# [3] = biological target: PUM1 PUF domain R5-RRH (Homo sapiens, UniProt Q14671 828-1176, C1007R;Q1011H)
# PUM1 PUF domain R5-RRH, sequence (Q14671 828-1176 C1007R/Q1011H): as the sequence (Q14671 828-1176 N971A/H972P/Q975C) above, with A144N, P145H, C148Q, C180R, Q184H counted along it
# Procedure, shortened: as §1
# [4] = biological target: PUM1 PUF domain R3-APD (Homo sapiens, UniProt Q14671 828-1176, C935A;R936P;Q939D)
# PUM1 PUF domain R3-APD, sequence (Q14671 828-1176 C935A/R936P/Q939D): as the sequence (Q14671 828-1176 N971A/H972P/Q975C) above, with C108A, R109P, Q112D, A144N, P145H, C148Q counted along it
# Procedure, shortened: as §1
# [5] = biological target: PUM1 PUF domain R8-RWW (Homo sapiens, UniProt Q14671 828-1176, N1122R;Y1123W;Q1126W)
# PUM1 PUF domain R8-RWW, sequence (Q14671 828-1176 N1122R/Y1123W/Q1126W): as the sequence (Q14671 828-1176 N971A/H972P/Q975C) above, with A144N, P145H, C148Q, N295R, Y296W, Q299W counted along it
# Procedure, shortened: as §1
# [6] = biological target: PUM1 PUF domain R3-MRY (Homo sapiens, UniProt Q14671 828-1176, C935M;Q939Y)
# PUM1 PUF domain R3-MRY, sequence (Q14671 828-1176 C935M/Q939Y): as the sequence (Q14671 828-1176 N971A/H972P/Q975C) above, with C108M, Q112Y, A144N, P145H, C148Q counted along it
# Procedure, shortened: as §1
# [7] = biological target: PUM1 PUF domain R3-QCD (Homo sapiens, UniProt Q14671 828-1176, C935Q;R936C;Q939D)
# PUM1 PUF domain R3-QCD, sequence (Q14671 828-1176 C935Q/R936C/Q939D): as the sequence (Q14671 828-1176 N971A/H972P/Q975C) above, with C108Q, R109C, Q112D, A144N, P145H, C148Q counted along it
# Procedure, shortened: as §1
# [8] = biological target: PUM1 PUF domain R3-IWD (Homo sapiens, UniProt Q14671 828-1176, C935I;R936W;Q939D)
# PUM1 PUF domain R3-IWD, sequence (Q14671 828-1176 C935I/R936W/Q939D): as the sequence (Q14671 828-1176 N971A/H972P/Q975C) above, with C108I, R109W, Q112D, A144N, P145H, C148Q counted along it
# Procedure, shortened: as §1
# [9] = biological target: PUM1 PUF domain R8-QFC (Homo sapiens, UniProt Q14671 828-1176, N1122Q;Y1123F;Q1126C)
# PUM1 PUF domain R8-QFC, sequence (Q14671 828-1176 N1122Q/Y1123F/Q1126C): as the sequence (Q14671 828-1176 N971A/H972P/Q975C) above, with A144N, P145H, C148Q, N295Q, Y296F, Q299C counted along it
# Procedure, shortened: as §1
# [10] = biological target: PUM1 PUF domain R3-RRA (Homo sapiens, UniProt Q14671 828-1176, C935R;Q939A)
# PUM1 PUF domain R3-RRA, sequence (Q14671 828-1176 C935R/Q939A): as the sequence (Q14671 828-1176 N971A/H972P/Q975C) above, with C108R, Q112A, A144N, P145H, C148Q counted along it
# Procedure, shortened: as §1
# PUM1 PUF domain R1-GYR, sequence (Q14671 828-1176 S863G/R864Y/Q867R): as the sequence (Q14671 828-1176 N971A/H972P/Q975C) above, with S36G, R37Y, Q40R, A144N, P145H, C148Q counted along it
sequence,measurement,setting,value
GGCUAGAACUAGUGGAUCCCCCGGCGCCCGGCGGCUCGAGCCCGGGUAAGUGUAAAUCGUCUGCAUGCCGCCGGGCGCCAUGCCUGCAGGUCGACUCUAGAAAACAUG,binding signal,[1],4.99 log2 enrichment (interaction score)
GGCUAGAACUAGUGGAUCCCCCGGCGCCCGGCGGCUCGAGCCCGGGUAAGUGUAAAUUGUCUGCAUGCCGCCGGGCGCCAUGCCUGCAGGUCGACUCUAGAAAACAUG,binding signal,[1],2.71 log2 enrichment (interaction score)
GGCUAGAACUAGUGGAUCCCCCGGCGCCCGGCGGCUCGAGCCCGGGUAAGUGUACAUAGUCUGCAUGCCGCCGGGCGCCAUGCCUGCAGGUCGACUCUAGAAAACAUG,binding signal,[2],1.88 log2 enrichment (interaction score)
GGCUAGAACUAGUGGAUCCCCCGGCGCCCGGCGGCUCGAGCCCGGGUAAGUGUGAAUAGUCUGCAUGCCGCCGGGCGCCAUGCCUGCAGGUCGACUCUAGAAAACAUG,binding signal,[3],1.47 log2 enrichment (interaction score)
GGCUAGAACUAGUGGAUCCCCCGGCGCCCGGCGGCUCGAGCCCGGGUAAGUGUAUAUAGUCUGCAUGCCGCCGGGCGCCAUGCCUGCAGGUCGACUCUAGAAAACAUG,binding signal,[2],3.17 log2 enrichment (interaction score)
GGCUAGAACUAGUGGAUCCCCCGGCGCCCGGCGGCUCGAGCCCGGGUAAGUGUAAAUAGUCUGCAUGCCGCCGGGCGCCAUGCCUGCAGGUCGACUCUAGAAAACAUG,binding signal,[3],1.96 log2 enrichment (interaction score)
same,binding signal,[4],4.44 log2 enrichment (interaction score)
same,binding signal,[5],4.93 log2 enrichment (interaction score)
same,binding signal,[2],4.14 log2 enrichment (interaction score)
GGCUAGAACUAGUGGAUCCCCCGGCGCCCGGCGGCUCGAGCCCGGGUAAGUGUAAGUAGUCUGCAUGCCGCCGGGCGCCAUGCCUGCAGGUCGACUCUAGAAAACAUG,binding signal,[6],4.3 log2 enrichment (interaction score)
same,binding signal,[7],3.09 log2 enrichment (interaction score)
same,binding signal,[4],6.54 log2 enrichment (interaction score)
same,binding signal,[8],4.83 log2 enrichment (interaction score)
GGCUAGAACUAGUGGAUCCCCCGGCGCCCGGCGGCUCGAGCCCGGGUAAGUGUCAAUAGUCUGCAUGCCGCCGGGCGCCAUGCCUGCAGGUCGACUCUAGAAAACAUG,binding signal,[3],5.57 log2 enrichment (interaction score)
GGCUAGAACUAGUGGAUCCCCCGGCGCCCGGCGGCUCGAGCCCGGGUAAGCGUAAAUAGUCUGCAUGCCGCCGGGCGCCAUGCCUGCAGGUCGACUCUAGAAAACAUG,binding signal,[5],5.89 log2 enrichment (interaction score)
same,binding signal,[9],3.87 log2 enrichment (interaction score)
GGCUAGAACUAGUGGAUCCCCCGGCGCCCGGCGGCUCGAGCCCGGGUAAGUGUAAUUAGUCUGCAUGCCGCCGGGCGCCAUGCCUGCAGGUCGACUCUAGAAAACAUG,binding signal,[6],1.32 log2 enrichment (interaction score)
same,binding signal,[10],3.19 log2 enrichment (interaction score)
